Compounds with a hit are over-represented: about 1.4% of the library has one in this group of screens.
LmPK inhibitor = LmPK (Leishmania mexicana) enzyme inhibition; Q27686; actives 0.37% (n = 290,000); purified LmPK, Kinase-Glo ATP luminescence, 1 h; Potency, µM (highest dose often 57.5 µM), actives largely listed as inhibitors
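Kinase-Glo luminescence read after 1 h RT reaction of 0.1 nM LmPK with 0.5 mM PEP and 0.1 mM ADP. Activity scaled between uninhibited and enzyme-free controls.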
Tb PYK inh = blocks Trypanosoma brucei pyruvate kinase. TbPYK enzyme, Kinase-Glo Plus ATP luminescence, 45 min. Potency, µM (titrated, usually from 76.8 µM), actives largely listed as inhibitors. actives 0.12% (n = 410,000). AID 624173; also: nearly all actives have a fitted effect of over 50% in size
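TbPYK + substrate in 50 mM TEA pH 7.2, 100 mM KCl, 10 mM MgCl2, 0.05% BSA, 0.01% Tween-20; cpd pinned; ADP 130 uM final; 45 min RT; Kinase-Glo Plus 10 min; luminescence endpoint.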
Giardia FBPA inh = Giardia lamblia aldolase inhibition; A8B2U2; purified Giardia FBPA; Potency, µM (titrated, usually from 59.6 µM), actives largely listed as inhibitors; actives 0.71% (n = 290,000); AID 2451; also: nearly all actives have a fitted effect of over 55% in size
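Giardia FBPA (40 nM reagent) was preincubated 10 min at RT with compound (up to 57.5 uM final), then substrate plus GAPDH/TPI/NAD/arsenate coupling system with diaphorase/resazurin was added; resorufin fluorescence (525/598 nm) was read after 20 min.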
AmpC detergent = inhibitors of E. coli AmpC beta-lactamase with detergent | P00811 | AmpC hydrolysis of nitrocefin, absorbance 480 nm, 0.01% Triton | Potency, µM (top dose mostly 114 µM), actives largely listed as inhibitors | actives 0.041% (n = 370,000) | AID 485294; also: nearly all actives have a fitted effect of over 25% in size
Target sequence (P00811 whole entry, looked up): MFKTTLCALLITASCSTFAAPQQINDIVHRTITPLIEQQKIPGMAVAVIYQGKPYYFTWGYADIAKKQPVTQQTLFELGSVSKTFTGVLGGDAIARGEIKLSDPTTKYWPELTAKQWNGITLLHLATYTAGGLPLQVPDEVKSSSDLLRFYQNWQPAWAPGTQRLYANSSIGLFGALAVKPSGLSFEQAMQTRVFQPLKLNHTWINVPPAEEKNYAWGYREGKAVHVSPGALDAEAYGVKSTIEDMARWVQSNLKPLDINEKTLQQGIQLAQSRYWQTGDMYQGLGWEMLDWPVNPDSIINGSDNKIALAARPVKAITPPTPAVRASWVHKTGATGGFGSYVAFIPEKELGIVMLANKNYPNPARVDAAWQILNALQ
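20 mM phosphate pH 7.0 + 0.01% (detergent screen) or 0.0001% Triton X-100; 5.3 nM AmpC reagent; cpd preinc 15 min RT; nitrocefin (800 uM stock) to start; A480 q20 s × 4 min; Activity was normalised to no-enzyme and no-compound control wells.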
AmpC inh no detg = inhibitors of E. coli AmpC beta-lactamase without detergent; Potency, µM (top dose mostly 57.1 µM), actives largely listed as inhibitors; AmpC nitrocefin hydrolysis, absorbance 480 nm, 0.0001% Triton; actives 0.52% (n = 330,000); P00811; also: nearly all actives have a fitted effect of over 20% in size
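20 mM phosphate pH 7.0 + 0.01% (detergent screen) or 0.0001% Triton X-100; 5.3 nM AmpC reagent; cpd preinc 15 min RT; nitrocefin (800 uM stock) to start; A480 q20 s × 4 min; Activity was normalised to no-enzyme and no-compound control wells.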
RE007 growth inh = less growth of the S. pombe RE007 Vpr strain | S. pombe RE007 Vpr strain, BacTiter-Glo ATP luminescence, 24 h | Potency, µM (doses to about 92.2 µM), actives largely listed as inhibitors | actives 0.21% (n = 360,000); active = well fitted falling curve with a large enough effect; inconclusive = small, poorly fitted or top-dose-only effect; inactive = no such curve, though single readings can be large or run the other way; also: nearly all actives have a fitted effect of over 50% in size
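Fission yeast RE007 carrying one integrated HIV-1 vpr copy, seeded at OD 0.01 in PMG+AL medium with 23 nL pinned compound. Grown 24 h at 30 degrees; viability read by BacTiter-Glo luminescence after 5 min.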
Numbers stand for hits; . = inactive; ? = inconclusive; / = not tested or not shown; [ ] = dose if it differs, or a comment. Unless noted, calls follow the shape of the dose curve; as a rule, active = well fitted curve in the direction sought with a large enough effect; inconclusive = small, poorly fitted or top-dose-only effect, or another doubt; inactive = no such curve, though single readings can be large; an effect the other way counts as inactive or inconclusive.

SMILES	LmPK inhibitor	Tb PYK inh	Giardia FBPA inh	AmpC detergent	AmpC inh no detg	RE007 growth inh
C=CCn1c(C(c2ccccc2)c2ccccc2)n[nH]c1=S	.	?	.	.	.	.
N/C(COc1cccc(Cl)c1)=N\O	.	.	.	.	.	.
COc1cccc(C(=O)Nc2nc3ccccc3[nH]2)c1	14µM	.	.	.	.	?
COC(=O)CCC(=O)OC1(C)C(=O)C2=CN(CCN3CCOCC3)C(c3ccc(OC)cc3)=CC2=C(Br)C1=O (stereo not drawn)	.[11.5 µM]	/	0.56µM	.	.	/
NNc1nc2c(-c3ccc(F)cc3)nnn2c2ccccc12	.	.	?	?	.	.
CN(C)C(=O)Oc1ccc(-c2cn3cc(Cl)ccc3n2)cc1	12.6µM	.	.	.	.	.
COC(=O)C1=C(C)NC(=O)/C1=C\c1cc(C)n(-c2ccccc2C)c1C	.	.	.	.	.	15.8µM
OCC1(O)OC[C@@H](O)[C@H](O)[C@@H]1O (stereo partly drawn)	/	.	/	/	/	/
COc1ccc(S(=O)(=O)Nc2cc(SCC(=O)O)c(O)c3ccccc23)cc1	?	?	7.94µM	.	.	.
O=C(c1cc(-c2ccccc2)on1)N1CCN(c2ccccc2)CC1	.	.	.	?	.	.
Fc1cccc(NC(=S)NC2CCCCCCC2)c1	.	.	/	.	13µM	.
Cc1ccc(-n2nc3ccc(NC(=O)/C=C/c4ccco4)cc3n2)cc1	.	.	.	.	28.2µM	.
C/C(=N\NC(=O)c1ccc2c(c1)OCCO2)c1ccccc1	11µM	?	.	.	.	.
COc1ccccc1Nc1nnc(SCC2CCCCO2)s1 (stereo not drawn)	14µM	.	.	.	.	.
CCOC(=O)C1CCCN(C(=O)Cn2sc3nc(C)cc(C)c3c2=O)C1 (stereo not drawn)	.	?	.	45µM	14µM	?
Nc1nonc1C(=O)NCCN=Cc1cc(Cc2ccccc2)cc(Br)c1O	.	.	.	.	.	16µM
Fc1ccc(-c2nnc(NC3=NCCCCC3)o2)cc1	16µM	?	.	?	.	?
CN1/C(=C/c2cc[n+](C)c3ccccc23)C=Cc2ccccc21	?	.	?	?	.	10µM
O=C(c1cc(-c2ccc(F)cc2)nc2ccccc12)N1CCC1	/	.	/	/	.	.
COc1cccc(CSc2nc3n(n2)C(CC(C)C)C(C(=O)Nc2ccccc2OC)=C(C)N3)c1 (stereo not drawn)	/	.	/	.	/	/
CC1Oc2ccccc2N(CC(=O)NCCc2ccccc2)C1=O (stereo not drawn)	.	.	.	40µM	.	.
CC[C@@H](C)[C@H](NC(=O)OCc1ccccc1)c1nnc([C@@H](NC(=O)OCc2ccccc2)[C@@H](C)CC)o1	.	.	.	.	.	.
Cc1ccccc1Nc1nnc(SCC2CCCCO2)s1 (stereo not drawn)	?	.	.	.	.	.
COc1ccc(NC(=O)Cc2ccccc2)cn1	.	.	.	.	.	.
Cc1cc(NCc2ccccn2)n2ncc(-c3ccc(Cl)cc3)c2n1	.	.	.	.	.	28µM
SMILES	LmPK inhibitor	Tb PYK inh	Giardia FBPA inh	AmpC detergent	AmpC inh no detg	RE007 growth inh
CC(C)(S)C(=O)NC(CS)C(=O)O (stereo not drawn)	/	.	/	/	/	/
COCCNC(=O)c1sc2ncccc2c1-n1c(C)ccc1C	/	.	/	.	/	/
CCOCCCNC(=O)NC(C)c1c(-n2cccc2)sc2c1CCN(CC)C2 (stereo not drawn)	/	.	/	.	/	/
COC(=O)COc1cccc2c(=O)n(CC(=O)N3CCCc4ccccc43)ccc12	.	.	.	?	0.63µM	.
Cc1ccccc1NC(=O)Cn1c(=O)n(CCC(=O)NCc2ccc3c(c2)OCO3)c(=O)c2sccc21	/	.	/	.	/	/
COc1cccc(CNC(=O)CN2N=C(c3ccc(C)cc3)CCC2=O)c1	/	.	/	.	/	/
